Records with an inconclusive call do not appear. Where a call stands in place of a potency, no number is given. A number with no mark means an inactive call. Calls of active or inactive are those of the source. The call rests on the fitted dose curve; in most records, active means well fitted inhibition curve with a large enough effect; inconclusive means small, poorly fitted or top-dose-only effect; inactive means no such curve, though single readings can be large or run the other way.
Molecular target: Retinaldehyde dehydrogenase 3 (Homo sapiens) (UniProt P47895)
Experiment: qHTS for Inhibitors of the Aldehyde Dehydrogenase Family (ALDH1A3) Primary screen (AID 2061315)
Details: ALDH inhibition qHTS; series mostly up to 56 µM

SMILES	Potency	activity change, negative = inhibition
NC(=O)c1cccc2cn(-c3ccc(C4CCCNC4)cc3)nc12 (stereo not given)	inactive	
CC(C)S(=O)(=O)NC[C@H](C)c1ccc(-c2ccc(CCNS(C)(=O)=O)cc2)cc1	inactive	
Cc1cc(-c2nc(-c3ccc(OC(F)(F)F)cc3)no2)nn1Cc1ccnc(N2CCN(C3CC3)CC2)c1	inactive	
Cc1cc(C(=O)Cn2cc(C#N)ccc2=O)c(C)n1Cc1ccccc1	inactive	
COc1cc2ncnc(Oc3ccc(CC(=O)Nc4cnn(C(C)C)c4)cc3)c2cc1OC	inactive	
CC(C)(C)c1ccc(S(=O)(=O)NCc2ccc(C(=O)Nc3cccnc3)cc2)cc1	inactive	
c1ccc(C(OC2CCN(CCCc3nn[nH]n3)CC2)c2ccccc2)cc1	inactive	
C[C@@H]1C(=O)O[C@H]2CC34[C@H]5C[C@@H](C(C)(C)C)C36[C@@H](OC(=O)[C@@H]6O)OC4(C(=O)O5)[C@]21O (stereo not given in full)	inactive	
Clc1ccccc1CNCC1CCC(CNCc2ccccc2Cl)CC1 (stereo not given)	inactive	
O=S(=O)(Cc1ccccc1)Nc1ccc(-c2ccc3c(cnn3-c3ccc(F)cc3)c2)c(C(F)(F)F)c1	inactive	
CCC(C)c1ccc(NC(=O)Cn2cnc3c2c(=O)n(C)c(=O)n3C)cc1 (stereo not given)	inactive	
COC(=O)C(CC1CCCC1)c1ccc(S(C)(=O)=O)cc1 (stereo not given)	inactive	
CCNC(=O)C1CC(F)(c2ccc(CN3CCCC3)c(F)c2)C1 (stereo not given)	inactive	
CC[C@H](C(=O)Nc1ccccc1N1CCCC1)c1ccccc1	inactive	
CCc1c(CC(N)=O)c2cc(OCCCP(=O)(O)O)ccc2n1Cc1ccccc1	inactive	
Nc1c(-c2ccccc2)nc(Cl)c2c(O)n[nH]c(=O)c12	inactive	
CCCCOC(=O)NC(=O)C1c2ccccc2Oc2ccccc21	inactive	
CC(C)N(CCCCOCC(=O)NS(C)(=O)=O)c1cnc(-c2ccccc2)c(-c2ccccc2)n1	inactive	
CC(c1ncncc1F)C(O)(Cn1cncn1)c1ccc(F)cc1F (stereo not given)	inactive	
CNc1cc2[nH]c(=O)n(-c3ccc(NC(=O)NS(=O)(=O)c4ccc(Cl)s4)cc3)c(=O)c2cc1F	inactive	

SMILES	Potency	activity change, negative = inhibition
CC(C)[C@@H](c1ccc(C(F)(F)F)cc1CN(Cc1cc(C(F)(F)F)cc(C(F)(F)F)c1)c1nnn(C)n1)N1CCC(C(=O)O)CC1	inactive	
O=S(=O)(Nc1ccccc1N1CCCCC1)c1ccc(Cl)s1	inactive	
CCOC(=O)CCN(C(=O)c1ccc2c(c1)nc(CNc1ccc(C(=N)N)cc1)n2C)c1ccccn1	inactive	
CC(OC1OCCN(Cc2n[nH]c(=O)[nH]2)C1c1ccc(F)cc1)c1cc(C(F)(F)F)cc(C(F)(F)F)c1 (stereo not given)	inactive	
O=C(N[C@H](Cc1ccccc1)C(=O)O)c1sc2cc(F)ccc2c1Cl	inactive	
O=C(NCc1cccc(O)c1)c1cc2cc(F)ccc2[nH]1	inactive	
CNC(=O)COC(=O)NCCC1CCN(c2cccc(C)n2)CC1	inactive	
Cn1ncnc1COc1nn2c(-c3cc(F)ccc3F)nnc2cc1C(C)(C)C	inactive	
CNC(=O)c1ccccc1Nc1nc(Nc2ccc(N3CCNCC3)cc2)ncc1Cl	inactive	
COc1cc(Nc2nc3c(s2)CCCC3c2ccc(F)cc2)ccc1-n1cnc(C)c1 (stereo not given)	inactive	
CN(C)C(=O)NC1CCC(CCN2CCN(c3cccc(Cl)c3Cl)CC2)CC1 (stereo not given)		-11.6% [at 11.2 µM]
CCOc1ccc(NC(=S)N2CCC(C(O)(c3ccccc3)c3ccccc3)CC2)cc1	inactive	
COc1ccncc1C(=O)NC(=O)Nc1ccc(-c2ccccc2)c(C(F)(F)F)c1	inactive	
O=C(CCCN1CCN(c2ccccn2)CC1)c1ccc(F)cc1	inactive	
COc1ccc(C(=O)NCc2cc(C(C)C)no2)cc1OC1CCN(C)CC1	inactive	
CCCc1ccc(OCC(=O)N(Cc2nc(-c3cccnc3)no2)C(C)C)cc1	inactive	
CN[C@H](CNC(=O)N1CCC[C@@H]([C@@H](OCCNC(=O)OC)c2cccc(Cl)c2)C1)C[C@H]1CCCOC1	inactive	
Cc1c(OCc2cccc(-c3ccc(C(=O)O)cc3)c2)cc2c(c1C)C(=O)C(C1CCCC1)C2 (stereo not given)	inactive	
CCO[C@H]1CN(C2CCC(O)(c3ccc4c(c3)OCO4)CC2)C[C@@H]1NC(=O)CNC(=O)c1cccc(C(F)(F)F)c1 (stereo not given in full)	inactive	
O=C(NCCCn1ccnc1)c1cc(-c2ccco2)on1	inactive	
